Source: PubChem
Most compounds without a hit are left out; they make up all but 6.1% or so of the library.
D3 ag = agonists of human D3 dopamine receptor | P35462 | D3R DiscoveRx beta-arrestin cells, luminescence, 90 min | max activation, % | 410,000 compounds, 0.58% hits; in the data active = max activation above about 30%; also: 0% is about no effect
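Agonist mode: compounds and dopamine controls were applied to plated cells for 90 min at 37 degrees C after an overnight attachment at 1500 cells/well. Luminescent read-out followed 30 - 60 minutes at room temperature with DiscoveRx detection reagent.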
D1 ag = activates the human D1 dopamine receptor | activation, % at 2 µM | 360,000 compounds, 1% hits | AID 504660 | P21728 | HEK293 T-REx D1 cells, calcium flux, agonist mode; in the data active = activation above about 30%; also: 0% is about no effect
Target sequence (P21728 whole entry, looked up): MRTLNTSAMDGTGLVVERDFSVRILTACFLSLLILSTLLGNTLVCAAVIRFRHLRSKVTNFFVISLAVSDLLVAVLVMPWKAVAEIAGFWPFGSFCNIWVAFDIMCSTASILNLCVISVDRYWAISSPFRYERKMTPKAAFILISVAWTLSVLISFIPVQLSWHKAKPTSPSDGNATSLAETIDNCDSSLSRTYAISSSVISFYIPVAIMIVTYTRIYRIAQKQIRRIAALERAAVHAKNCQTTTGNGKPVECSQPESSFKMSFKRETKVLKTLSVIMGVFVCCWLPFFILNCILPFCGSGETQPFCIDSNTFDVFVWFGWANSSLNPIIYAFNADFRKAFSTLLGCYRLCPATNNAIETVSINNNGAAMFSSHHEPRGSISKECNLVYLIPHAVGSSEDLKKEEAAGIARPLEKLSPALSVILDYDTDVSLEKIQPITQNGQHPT
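Tetracycline-induced HEK293 TREx D1 cells, force-coupled to calcium signalling, were dye-loaded with a no-wash calcium kit. Compound was pin-added after a 10 s baseline. Fluorescence was read kinetically at 1 cycle/s for 180 s, with calcium rises flagged as agonism.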
D1 PAM = human D1 dopamine receptor positive modulation. P21728. HEK293 TREx D1 cells, calcium flux, dopamine EC20 potentiation. potentiation, % at 10 µM. 360,000 compounds, 0.036% hits; in the data active = potentiation above about 30%; also: 0% is about no effect
DRD3 antagonist = blocks the human D3 dopamine receptor; 360,000 compounds, 2.5% hits; D3R cells, DiscoveRx beta-arrestin luminescence, antagonist mode; active compounds read low; max response, negative = inhibition, %; in the data active = max response below about -50%; inconclusive = no clear call, values can overlap the other calls; also: % is scaled to controls: 0 for no effect and ±100 for the full control effect
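Cells plated overnight at 1500 cells/well, then exposed to library compounds with dopamine controls for 90 minutes at 37 degrees C. DiscoveRx reagent added for 30–60 minutes at room temperature; luminescence read, quantitative HTS format.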
D1 antagonist = human D1 dopamine receptor antagonism; 360,000 compounds, 3.2% hits; HEK293 TREx D1 cells, calcium flux, dopamine EC80; active compounds read low; activity change, negative = inhibition, % at 10 µM; in the data active = activity change below about -30%; also: % is scaled to controls: 0 for no effect and ±100 for the full control effect
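Cells carrying a force-coupled, tetracycline-inducible human D1 receptor report calcium flux. Each well gets a 10 s baseline, compound with 180 s monitoring, then an EC80 dopamine stimulus with a second 180 s kinetic read.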
* marks the source's active call; other numbers are inactive results; ? = inconclusive; · = no result given; ! = repeats disagree.

SMILES	D3 ag	D1 ag	D1 PAM	DRD3 antagonist	D1 antagonist
COc1ccc(C2CC(c3ccc4ccccc4c3)=NN2C(=O)CN2C(=O)CCC2=O)cc1 (configuration not stated)	-8	9	0	-23	-30*
COc1ccc(CC(=O)NCC(c2ccc(N(C)C)cc2)N2CCOCC2)cc1OC (configuration not stated)	6	-1	0	·	-3
Cc1ccc(S(=O)(=O)c2nnn3c2nc(NC2CCCCC2)c2sccc23)cc1	5	0	-1	·	-2
CCc1ccc(-c2nc(CS(=O)CC(=O)NCCc3ccc(Cl)cc3)c(C)o2)cc1 (configuration not stated)	5	0	5	·	6
COc1ccc(-n2nc(-c3ccc(C)cc3)c3cnc4cc(F)c(F)cc4c32)cc1	1	-1	-3	·	3
CCOc1ccc(S(=O)(=O)Nc2cccc(C(=O)N(C)Cc3cccc(OC)c3OC)c2)cc1	-4	7	-6	-5	-32*
Cc1nc2ccccc2n1-c1ccccc1	-3	2	-5	5	-25
Cc1c(C(=O)Nc2cccc(F)c2)oc2c1-c1nn(Cc3c(F)cccc3Cl)cc1CC2	-13	2	-3	·	-1
N#Cc1c(Nc2ccccc2C(F)(F)F)s[nH]c1=O	-11	0	-3	?	-18
Cc1ccc(-c2ccc(/C=N/N=C3/NC(=O)C(CC(=O)O)S3)o2)c([N+](=O)[O-])c1 (configuration not stated)	-3	-1	1	-79*	-5
C#C[C@]1(O)CC[C@H]2[C@@H]3CCC4=CCCC[C@@H]4[C@H]3C(=C)C[C@@]21CC	4	·	·	·	·
O=C(c1cccc(S(=O)(=O)N2CCOCC2)c1)N(CCO)Cc1ccccc1	0	0	-7	7	-33*
O=C(CCn1nnnc1CN1CCOCC1)N1CCC(c2cccc(Cl)c2)C1 (configuration not stated)	-12	1	-11	2	-80*
COc1ccccc1Cn1c(C2CC(=O)N(c3ccccc3OC)C2)nc2ccccc21 (configuration not stated)	2	-1	-3	·	19
CCc1nn(C(CC)C(=O)NCCCN2CC(C)CC(C)C2)c(=O)c2cc3oc(C)cc3n12 (configuration not stated)	-22	2	-4	-57*	-1
COc1cc(/C=C2/SC(=S)N(CC(=O)NC(C)(C)C)C2=O)cc(OC)c1OC	-4	5	-5	18	-4
COc1cc(OC)cc(C(=O)OCc2cc3ccccc3[nH]c2=O)c1	-2	0	-12	17	-40*
COc1c(Br)cc(Br)cc1C(=O)O	37*	0	0	-13	5
COc1ccc(NC(=O)CCSc2ccc(C)cc2)cc1	3	2	-2	0	1
O=C(CN1CCCCCC1)Nc1cccc([N+](=O)[O-])c1	-7	1	-2	-83*	25
COc1cccc(OCC(O)CN2CCN(c3ccccc3)CC2)c1 (configuration not stated)	31*	2	-6	?	3
Cc1nc(Cc2ccc(OC(C)C)cc2)[nH]c(=O)c1CC(=O)O	5	5	-2	11	4
Cc1oc(-c2nc3ccccc3n2C)cc1C(=O)c1ccccc1	3	1	-2	-60*	-9
Cc1ccccc1Cn1ccc(NC(=O)c2cnn3c(C(F)(F)F)cc(-c4ccco4)nc23)n1	-2	1	-7	7	-57*
CCCn1c(CNC(=O)c2ccccc2)nc2ccccc21	-9	1	-2	-79*	13
SMILES	D3 ag	D1 ag	D1 PAM	DRD3 antagonist	D1 antagonist
Cc1ccc(C2C=C(c3ccc(Cl)cc3)Nc3nc(NC(=O)c4ccco4)nn32)cc1 (configuration not stated)	-8	-1	-1	·	4
CC(CNc1nc2ccccc2c2nc(-c3ccccc3)nn12)c1ccccc1 (configuration not stated)	-12	3	-3	·	-5
CCCCN(C)C(=O)C1CCC(CNS(=O)(=O)c2ccc3c(c2)CC(C)N3C(=O)C2CC2)CC1 (configuration not stated)	5	3	1	11	-43*
COc1ccc(OCCN2CCC(C(=O)NC(c3ccc(Cl)cc3)c3cnccn3)CC2)cc1 (configuration not stated)	-13	·	·	?	·
CCC(=O)Nc1nnc(S(=O)(=O)N2CCc3ccccc32)s1	-4	0	-4	0	8
Cc1cc(NC(=O)c2ccc(Cl)cc2)c(C)cc1O	3	0	-1	7	-13
CCCCCCCCOc1ccccc1C(=O)Nc1ccc(C(=O)OCC[N+](C)(CC)CC)cc1	-7	·	·	·	·
c1ccc(Cn2c(Cn3c(-c4cnccn4)nc4ccccc43)nc3ccccc32)cc1	-4	·	·	-22	·
COC(=O)c1ccccc1NC(=O)c1ccc(CN2CC(=O)N3CCCCC3C2=O)cc1 (configuration not stated)	2	-2	5	·	0
CCN1CCN(CCCNC(=O)C2CCCN(c3nc4c(C)cc(C)cc4s3)C2)CC1 (configuration not stated)	-3	-1	-9	-30	-35*
Cn1cc(Cl)c(C(=O)Nc2cnn(Cc3ccc(F)cc3)c2)n1	-5	5	-4	-6	-42*
O=C(CNS(=O)(=O)c1ccccc1)NCc1ccccn1	2	2	-10	-51*	-6
CCCCn1cc(S(=O)(=O)c2ccc(C)c(C)c2)c(=O)c2cc(F)c(N(CC)CC)cc21	0	1	0	·	2
O=S(=O)(c1ccc2ccccc2c1)N1CCN=C1SCc1cccnc1	7	3	-2	8	-34*
CCC1CCCCN1C(=O)CSc1nc(-c2ccc(OC)cc2)cc(C(F)(F)F)n1 (configuration not stated)	3	3	-8	·	-31*
CCc1ccc(CN(Cc2ccco2)c2cnc(S(C)(=O)=O)nc2C(=O)Nc2c(C)cccc2C)cc1	10	11	2	·	-5
Cc1[nH]n(-c2ccccc2)c(=O)c1N=Nc1ccccc1O	5	32*	-4	-23	-17
Cc1cc(C)nc(NC(=O)Nc2ccc(F)cc2F)n1	7	1	-1	23	-19
O=C(Nc1ccc(-c2nc3cc(Cl)ccc3c(=O)o2)cc1)c1ccco1	8	1	-9	-21	-32*
CCc1ccc(C2C(C(=O)Nc3ccccc3OC)=C(C)Nc3c(C(=O)Nc4ccc(C)cc4)cnn32)cc1 (configuration not stated)	3	5	-4	·	2
Cc1ccc(S(=O)(=O)N2CCOCC2)cc1C(=O)OCCOc1cccc(Cl)c1	11	31*	2	18	-15
O=C(COC(=O)c1cccc(C(F)(F)F)c1)NCc1ccccc1	2	4	-6	12	-8
CCOC(=O)c1cc(S(=O)(=O)Nc2ccc(OC)c(Cl)c2)[nH]n1	-7	2	-1	·	-17
Cc1ccc(C(=O)Oc2ccc(Cl)c3cccnc23)cc1[N+](=O)[O-]	-29	2	-11	-126*	-7
COC(=O)CN(c1cc(C(F)(F)F)ccc1Cl)S(C)(=O)=O	4	4	-6	-16	-39*
